Data published in PubChem BioAssay AID687010 (National Center for Advancing Translational Sciences (NCATS), 2013).
The source made the active and inactive calls.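 Rule for the calls: active = a significant rise in survival of treated spinal muscular atrophy model mice compared with vehicle-treated controls; inactive = no significant rise in survival.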

Assay: Extended Characterization of SMN2 Inhibitors: Survival Studies
Settings: SMNdelta7 SMA mice, 50 mg/kg i.p. twice daily
Description: Spinal muscular atrophy (SMA) is caused by insufficient levels of the survival motor neuron protein SMN. The SMN locus on chromosome 5q13 contains two inverted copies of SMN called SMN1 and SMN2 which are 99% identical at the amino acid level. SMN1 is a fully functional protein and SMN2 skips exon 7 90% of the time. Skipping of exon 7 produces non-functional protein product. 10% of the SMN2 protein includes exon 7 and is fully functional. In the SMA disease state, mutations in the SMN1 locus are the cause of the disease state. Because only 10% of SMN2 is of the fully functional form, it is not sufficient to overcome the deficiency produced by the loss of the SMN1 product. A therapy that either increase the amount of SMN2 product made or to increase the inclusion of exon 7 has been proposed for the treatment of SMA. We have previously filed a probe report and have now done further SAR and further characterized the resulting compounds in mice studies. […]
Studies were approved by the National Institute of Neurological […] and Stroke Animal Care Committee and performed in accordance with the National Institutes of Health Guide for the Care and Use of Laboratory Animals. […] For survival studies, litters were maintained and kept with the mother until P21, after which if any SMA pups survived they were weaned and continued to be monitored.

SMILES | outcome
O=C(O)C1CCN(c2ncc(-c3ccc4c(c3)OCCCO4)s2)CC1 | active; yes
